{"source": "PubChem BioAssay (NCATS)", "note": "Records with an inconclusive call do not appear. A call without a number means that no potency is given here. Activity calls are given as the source filed them. Calls come from the whole dose curve; as a rule, active = well fitted inhibition curve with a large enough effect; inconclusive = small, poorly fitted or top-dose-only effect; inactive = no such curve, though single readings can be large or run the other way. Potency is the fitted concentration of half-maximal effect.", "data": [{"system": "Zika virus NS2B-NS3 protease (unlinked)", "test": "Optimization of GU AMC qHTS for Zika virus inhibitors: Unlinked NS2B-NS3 protease assay (AID 1347151); note: nearly all actives have a fitted effect of over 80% in size", "settings": "recombinant ZIKV NS2B-NS3 protease, fluorogenic AMC substrate; series mostly up to 52.5 µM", "description": "Avindra Nath, Ph.D., National Institute of Neurological Disorders and Stroke (NINDS), Bethesda, MD\nRadhakrishnan Padmanabhan, Ph.D., Georgetown University (GU), Washington D.C.\nZika Virus causes congenital defects, including microcephaly and is associated with Guillain-Barre syndrome, eningoencephalitis and myelitis in infected adult. […] Using a target-based approach, we hope to establish a screening paradigm to uncover novel, cell-active NS2B-NS3 protease (Zika Virus) specific inhibitors from NCATS' collection of small molecules using qHTS.\nEarly Translation Branch (ETB)\nNational Center for Advancing Translational Sciences (NCATS), Rockville, MD\nNational Institute of Health (NIH), Bethesda, Maryland\nPadmanabhan lab provided the NS2B hydrophilic domain and NS3 protease domain in a noncovalent complex used for the unlinked assay. Control compound aprotinin is obtained from Thermo Scientific (#78432; Waltham, Massachusetts). NS2B-NS3 AMC substrate (Bz-Nle-Lys-Arg-Arg-AMC; Nle-KRR-AMC) purchased from Bachem (#I-1995; Torrance, CA). Ac-VKTGKR-AMC purchased from Genscript or Bachem, Ac-FAAGKR-AMC purchased from Genscript, Ac-GLVKRR-AMC purchased from Genscript, Ac-LKKR-AMC purchased from Genscript.\nGU AMC unlinked NS2B-NS3 protease qHTS protocol:\nBriefly, 3 microL of Zika virus unlinked NS2B-NS3 protease (25 nM for linked final concentration), in assay buffer (10 mM Tris-HCl pH 8.0 with 0.01% Tween 20) was dispensed into a 1,536-well solid-bottom black plate (Greiner Bio One, Monroe, NC). Twenty-three nL of compounds (final concentration range 7.28 nM to 114 microM) or control Aprotinin (final concentration range 3.47 nM to 114 microM) were transferred via Wako Pin-tool (Wako Automation, Richmond, VA). […] Plates were then read immediately on a ViewLux High-throughput CCD imager (PerkinElmer, Waltham, MA) equipped with standard UV fluorescence optics (340(30) nm excitation, 450(20) nm emission) then incubated (room temperature, protected from light) for 15 minutes (~20% conversion). The change in fluorescence intensity over the 15-minute reaction period was normalized against no-inhibitor and no-enzyme controls and the resulting percent inhibition data were fitted to a 4-parameter Hill equation. Aprotinin was used as the intraplate control.", "values": [{"smiles": "CN(C)C(=O)Oc1ccc[n+](C)c1", "Potency": "inactive"}, {"smiles": "C#CCN(C)CCCOc1ccc(Cl)cc1Cl", "Potency": "inactive"}, {"smiles": "CN1CCN(CC(=O)N2c3ccccc3C(=O)Nc3cccnc32)CC1", "Potency": "inactive"}, {"smiles": "CN1C[C@H](C(=O)N[C@]2(C)O[C@@]3(O)[C@@H]4CCCN4C(=O)[C@H](Cc4ccccc4)N3C2=O)C[C@@H]2c3cccc4[nH]cc(c34)C[C@H]21", "Potency": "inactive"}, {"smiles": "CCCN(CCC)C(=O)C(CCC(=O)O)NC(=O)c1ccccc1", "note": "(stereo not given)", "Potency": "inactive"}, {"smiles": "NC/C=C/C(=O)O", "Potency": "inactive"}, {"smiles": "COCC(=O)O[C@]1(CCN(C)CCCc2nc3ccccc3[nH]2)CCc2cc(F)ccc2[C@@H]1C(C)C", "Potency": "inactive"}, {"smiles": "Cc1nc2c([nH]1)c(=O)n(C)c(=O)n2Cc1ccco1", "Potency": "inactive"}, {"smiles": "NC(=O)c1cn(Cc2c(F)cccc2F)nn1", "Potency": "inactive"}, {"smiles": "NS(=O)(=O)c1cc2c(cc1Cl)NC(C1CC3C=CC1C3)NS2(=O)=O", "note": "(stereo not given)", "Potency": "inactive"}, {"smiles": "C[C@@H](O)[C@H]1C(=O)N2C(C(=O)O)=C(SCCN=CN)C[C@H]12", "Potency": "inactive"}, {"smiles": "COC(=O)[C@@H](N)Cc1ccc(O)c(O)c1", "Potency": "inactive"}, {"smiles": "CN=C(NC#N)NCCSCc1nc[nH]c1C", "Potency": "inactive"}, {"smiles": "C[C@]12C=CC(=O)C=C1CC[C@H]1[C@@H]3C[C@@H](O)[C@](O)(C(=O)CO)[C@@]3(C)C[C@H](O)[C@@]12F", "Potency": "inactive"}, {"smiles": "CC(C)COCC(CN(Cc1ccccc1)c1ccccc1)N1CCCC1", "note": "(stereo not given)", "Potency": "inactive"}, {"smiles": "CCN(CC)CCCN(c1ccccc1)C1Cc2ccccc2C1", "Potency": "inactive"}, {"smiles": "COc1ccc([C@@H]2Sc3ccccc3N(CCN(C)C)C(=O)[C@@H]2OC(C)=O)cc1", "Potency": "inactive"}, {"smiles": "CN(C)C/C=C(/c1ccc(Br)cc1)c1cccnc1", "Potency": "inactive"}, {"smiles": "C[N+](C)(C)CCOC(N)=O", "Potency": "inactive"}, {"smiles": "Cc1ccc(=O)n(-c2ccccc2)c1", "Potency": "26.7 µM (active)"}, {"smiles": "CC(C)NNC(=O)c1ccncc1", "Potency": "inactive"}, {"smiles": "CN(C)CCOC(=O)COc1ccc(Cl)cc1", "Potency": "inactive"}, {"smiles": "CN(C)CC[C@@H](c1ccc(Br)cc1)c1ccccn1", "Potency": "inactive"}, {"smiles": "C[N+](C)(C)CCCCCCCCCC[N+](C)(C)C", "Potency": "inactive"}, {"smiles": "C[C@]12CCC(=O)C=C1CC[C@@H]1[C@@H]2C(=O)C[C@@]2(C)[C@H]1CC[C@]2(O)C(=O)CO", "Potency": "inactive"}, {"smiles": "C[N+](C)(C)CCOC(=O)CCC(=O)OCC[N+](C)(C)C", "Potency": "inactive"}, {"smiles": "Brc1c(NC2=NCCN2)ccc2nccnc12", "Potency": "inactive"}, {"smiles": "NC(N)=NC(=O)Cc1c(Cl)cccc1Cl", "Potency": "inactive"}, {"smiles": "CCN(Cc1ccncc1)C(=O)C(CO)c1ccccc1", "note": "(stereo not given)", "Potency": "inactive"}, {"smiles": "CCCOc1ccccc1-c1nc2n[nH]nc2c(=O)[nH]1", "Potency": "inactive"}, {"smiles": "NC1=NCC2c3ccccc3Cc3ccccc3N12", "note": "(stereo not given)", "Potency": "inactive"}, {"smiles": "CCc1cccc(N(C)C(N)=Nc2cccc3ccccc23)c1", "Potency": "inactive"}, {"smiles": "Nc1ncn([C@@H]2O[C@H](CO)[C@@H](O)[C@H]2O)c(=O)n1", "Potency": "inactive"}, {"smiles": "COc1ccc2c(c1OC)C(=O)O[C@@H]2[C@H]1c2c(cc3c(c2OC)OCO3)CCN1C", "Potency": "inactive"}, {"smiles": "COCCCC/C(=N\\OCCN)c1ccc(C(F)(F)F)cc1", "Potency": "inactive"}, {"smiles": "COc1cc(Cc2cnc(N)nc2N)cc(OC)c1OC", "Potency": "inactive"}, {"smiles": "CCc1c(C)[nH]c2c1C(=O)C(CN1CCOCC1)CC2", "note": "(stereo not given)", "Potency": "inactive"}, {"smiles": "CCCNC(C)C(=O)Nc1ccccc1C", "note": "(stereo not given)", "Potency": "inactive"}, {"smiles": "CN(C)C(=O)Oc1cccc([N+](C)(C)C)c1", "Potency": "inactive"}, {"smiles": "CCCCNC(=O)NS(=O)(=O)c1ccc(C)cc1", "Potency": "inactive"}]}]}
